In paper PMC7862700, “An all-to-all approach to the identification of sequence-specific readers for epigenetic DNA modifications on cytosine”:

Legend:
Experiment in all cases: DAPPL (digital affinity profiling via proximity ligation, sequencing); 10 mM Tris-HCl pH 7.5, 50 mM NaCl, 1 mM DTT, 4% glycerol, room temperature, 30 min; GST-TFs on glutathione beads, 16-mer random dsDNA library, 0.1% formaldehyde crosslink after washing; high values mean tight binding
Settings in all cases: protein: recombinant; tags: N-terminal GST; dsDNA, one strand shown
FLI1 = target: T1, FLI1 (Homo sapiens, UniProt Q01543 1-452)
T1 sequence: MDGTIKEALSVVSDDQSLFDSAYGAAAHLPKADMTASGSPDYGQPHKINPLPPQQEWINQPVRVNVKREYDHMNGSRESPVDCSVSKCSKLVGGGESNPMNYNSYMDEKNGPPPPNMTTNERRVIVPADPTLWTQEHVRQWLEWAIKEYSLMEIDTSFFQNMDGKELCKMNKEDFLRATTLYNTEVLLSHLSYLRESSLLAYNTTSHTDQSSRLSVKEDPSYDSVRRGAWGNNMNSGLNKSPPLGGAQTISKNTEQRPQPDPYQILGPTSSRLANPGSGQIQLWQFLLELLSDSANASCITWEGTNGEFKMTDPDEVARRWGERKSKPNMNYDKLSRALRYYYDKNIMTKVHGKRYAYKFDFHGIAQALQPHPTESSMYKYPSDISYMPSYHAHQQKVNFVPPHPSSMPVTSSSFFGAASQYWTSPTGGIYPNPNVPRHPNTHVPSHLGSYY
Summary of the method: (§1)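 Binding signal is defined as a hexamer's read frequency for one factor over its frequency for the tag-only sample. To obtain reads, GST-fused human transcription factors were expressed in yeast, captured on glutathione beads, barcoded with DNA and pooled with that sample. Pools met 200 nmole of a 16-mer random double-stranded DNA library in Tris/NaCl/DTT/glycerol buffer for 30 min at room temperature before washing, 0.1% formaldehyde crosslinking, proximity ligation (BsaI/T4 ligase, 1 h, 37 °C), PCR and Illumina NextSeq500 sequencing.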

ELK1 = target: T2, ELK1 (Homo sapiens, UniProt P19419 1-428)
T2 sequence: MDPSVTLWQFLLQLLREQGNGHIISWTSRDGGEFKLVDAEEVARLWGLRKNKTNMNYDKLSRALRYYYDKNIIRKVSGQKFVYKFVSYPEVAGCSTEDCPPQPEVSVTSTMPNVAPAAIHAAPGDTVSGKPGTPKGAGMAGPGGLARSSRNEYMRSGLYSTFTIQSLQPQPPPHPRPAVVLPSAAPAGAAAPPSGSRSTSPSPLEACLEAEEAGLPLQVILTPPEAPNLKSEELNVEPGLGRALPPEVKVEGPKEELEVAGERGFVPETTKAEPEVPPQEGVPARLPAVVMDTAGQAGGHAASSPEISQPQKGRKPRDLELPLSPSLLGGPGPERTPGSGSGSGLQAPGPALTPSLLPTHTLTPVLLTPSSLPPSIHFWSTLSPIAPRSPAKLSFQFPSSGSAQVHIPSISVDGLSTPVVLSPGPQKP
Summary of the method: as §1

GABPA = target: T3, GABPA (Homo sapiens, UniProt Q06546 1-454)
T3 sequence: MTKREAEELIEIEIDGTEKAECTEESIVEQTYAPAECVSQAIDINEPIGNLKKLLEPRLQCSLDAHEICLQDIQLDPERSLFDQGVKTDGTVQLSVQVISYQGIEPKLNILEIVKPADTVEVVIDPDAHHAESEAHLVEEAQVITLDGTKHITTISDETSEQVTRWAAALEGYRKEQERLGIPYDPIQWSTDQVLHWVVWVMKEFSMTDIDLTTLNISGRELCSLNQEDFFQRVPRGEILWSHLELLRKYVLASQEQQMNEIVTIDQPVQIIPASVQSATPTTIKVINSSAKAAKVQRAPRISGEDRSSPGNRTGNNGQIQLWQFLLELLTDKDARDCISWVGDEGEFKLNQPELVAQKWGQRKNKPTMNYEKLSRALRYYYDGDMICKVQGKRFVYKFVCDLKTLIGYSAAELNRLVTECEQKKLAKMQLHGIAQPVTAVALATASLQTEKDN
Summary of the method: as §1

ELF1 = ELF1 (Homo sapiens, UniProt P32519 1-619)
Summary of the method: as §1

EHF = target: T4, EHF (Homo sapiens, UniProt Q9NZC4 1-300)
T4 sequence: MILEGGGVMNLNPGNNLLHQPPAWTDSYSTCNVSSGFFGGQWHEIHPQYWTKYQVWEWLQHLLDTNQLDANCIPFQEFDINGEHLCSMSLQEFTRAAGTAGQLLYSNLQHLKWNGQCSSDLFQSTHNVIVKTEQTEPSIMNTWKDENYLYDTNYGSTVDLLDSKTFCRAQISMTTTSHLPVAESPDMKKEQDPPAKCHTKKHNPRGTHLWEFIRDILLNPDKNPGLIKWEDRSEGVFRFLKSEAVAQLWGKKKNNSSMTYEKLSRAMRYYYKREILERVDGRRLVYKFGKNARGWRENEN
Summary of the method: as §1

SPI1 = SPI1 (Homo sapiens, UniProt P17947 1-270)
Summary of the method: as §1

SPIB = SPIB (Homo sapiens, UniProt Q01892 1-262)
Summary of the method: as §1

FEV = target: T5, FEV (Homo sapiens, UniProt Q99581 1-238)
T5 sequence: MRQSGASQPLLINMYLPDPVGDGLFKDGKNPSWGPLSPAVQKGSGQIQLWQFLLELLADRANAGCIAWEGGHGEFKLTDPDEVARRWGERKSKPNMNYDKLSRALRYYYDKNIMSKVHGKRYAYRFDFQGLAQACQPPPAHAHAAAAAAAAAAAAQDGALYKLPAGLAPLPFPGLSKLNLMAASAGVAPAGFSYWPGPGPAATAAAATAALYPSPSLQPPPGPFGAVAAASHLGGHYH
Summary of the method: as §1

ETV5 = ETV5 (Homo sapiens, UniProt P41161 1-510)
Summary of the method: as §1

SPIC = target: T6, SPIC (Homo sapiens, UniProt Q8N5J4 1-248)
T6 sequence: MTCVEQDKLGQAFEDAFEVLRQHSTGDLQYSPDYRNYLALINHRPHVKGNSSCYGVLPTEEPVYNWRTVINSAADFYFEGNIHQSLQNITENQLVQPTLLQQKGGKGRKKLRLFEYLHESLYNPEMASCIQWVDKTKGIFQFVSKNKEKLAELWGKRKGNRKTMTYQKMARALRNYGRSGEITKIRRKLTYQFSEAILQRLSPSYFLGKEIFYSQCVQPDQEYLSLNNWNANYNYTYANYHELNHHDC
Summary of the method: as §1

ELF4 = ELF4 (Homo sapiens, UniProt Q99607 1-663)
Summary of the method: as §1

ELK4 = target: T7, ELK4 (Homo sapiens, UniProt P28324-2 1-405)
T7 sequence: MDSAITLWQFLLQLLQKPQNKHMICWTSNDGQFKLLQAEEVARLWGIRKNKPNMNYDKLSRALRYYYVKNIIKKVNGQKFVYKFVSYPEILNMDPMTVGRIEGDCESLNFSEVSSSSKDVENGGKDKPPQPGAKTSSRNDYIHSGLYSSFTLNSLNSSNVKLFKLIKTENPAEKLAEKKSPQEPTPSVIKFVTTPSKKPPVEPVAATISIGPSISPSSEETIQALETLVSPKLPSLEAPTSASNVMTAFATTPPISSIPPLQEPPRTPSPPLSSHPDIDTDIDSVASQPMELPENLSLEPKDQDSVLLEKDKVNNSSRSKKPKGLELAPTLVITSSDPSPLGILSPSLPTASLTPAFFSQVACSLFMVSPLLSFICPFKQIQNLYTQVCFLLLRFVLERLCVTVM
Summary of the method: as §1

ETV2 = target: T8, ETV2 (Homo sapiens, UniProt O00321 1-342)
T8 sequence: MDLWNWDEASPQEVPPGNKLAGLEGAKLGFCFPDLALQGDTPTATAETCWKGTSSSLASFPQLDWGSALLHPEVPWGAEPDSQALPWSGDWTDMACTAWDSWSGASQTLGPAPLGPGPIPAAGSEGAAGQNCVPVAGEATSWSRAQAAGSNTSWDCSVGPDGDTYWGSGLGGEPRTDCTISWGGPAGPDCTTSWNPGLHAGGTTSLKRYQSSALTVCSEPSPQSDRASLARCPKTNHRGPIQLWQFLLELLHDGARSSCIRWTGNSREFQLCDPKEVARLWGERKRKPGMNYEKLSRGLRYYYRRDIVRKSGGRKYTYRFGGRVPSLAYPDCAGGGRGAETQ
Summary of the method: as §1

CRX = CRX (Homo sapiens, UniProt O43186 1-299)
Summary of the method: as §1

ERG = target: T9, ERG (Homo sapiens, UniProt P11308 1-479)
T9 sequence: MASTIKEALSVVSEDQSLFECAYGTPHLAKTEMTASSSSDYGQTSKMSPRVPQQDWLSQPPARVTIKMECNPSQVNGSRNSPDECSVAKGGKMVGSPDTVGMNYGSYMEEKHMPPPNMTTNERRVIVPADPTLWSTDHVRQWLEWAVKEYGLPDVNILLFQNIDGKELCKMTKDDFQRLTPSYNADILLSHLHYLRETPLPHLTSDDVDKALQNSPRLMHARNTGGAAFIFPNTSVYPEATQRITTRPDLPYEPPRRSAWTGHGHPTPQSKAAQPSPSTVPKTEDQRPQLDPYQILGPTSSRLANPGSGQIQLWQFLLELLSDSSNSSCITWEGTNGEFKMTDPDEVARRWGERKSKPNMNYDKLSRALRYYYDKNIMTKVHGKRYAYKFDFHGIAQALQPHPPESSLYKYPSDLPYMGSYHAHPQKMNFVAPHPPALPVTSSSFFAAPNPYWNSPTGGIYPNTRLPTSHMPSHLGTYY
Summary of the method: as §1

ELK3 = target: T10, ELK3 (Homo sapiens, UniProt P41970 1-407)
T10 sequence: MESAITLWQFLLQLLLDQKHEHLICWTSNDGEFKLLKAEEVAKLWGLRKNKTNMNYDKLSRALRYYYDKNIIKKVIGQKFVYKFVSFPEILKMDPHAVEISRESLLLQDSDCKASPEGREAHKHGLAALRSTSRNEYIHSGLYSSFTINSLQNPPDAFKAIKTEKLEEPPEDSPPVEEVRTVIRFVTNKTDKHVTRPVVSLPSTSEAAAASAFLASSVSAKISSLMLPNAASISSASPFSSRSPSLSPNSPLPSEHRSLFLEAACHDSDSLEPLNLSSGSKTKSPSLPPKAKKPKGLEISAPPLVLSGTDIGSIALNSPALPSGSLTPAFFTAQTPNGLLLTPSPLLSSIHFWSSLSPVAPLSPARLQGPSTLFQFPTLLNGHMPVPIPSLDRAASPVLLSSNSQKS
Summary of the method: as §1

ELF3 = target: T11, ELF3 (Homo sapiens, UniProt P78545 1-371)
T11 sequence: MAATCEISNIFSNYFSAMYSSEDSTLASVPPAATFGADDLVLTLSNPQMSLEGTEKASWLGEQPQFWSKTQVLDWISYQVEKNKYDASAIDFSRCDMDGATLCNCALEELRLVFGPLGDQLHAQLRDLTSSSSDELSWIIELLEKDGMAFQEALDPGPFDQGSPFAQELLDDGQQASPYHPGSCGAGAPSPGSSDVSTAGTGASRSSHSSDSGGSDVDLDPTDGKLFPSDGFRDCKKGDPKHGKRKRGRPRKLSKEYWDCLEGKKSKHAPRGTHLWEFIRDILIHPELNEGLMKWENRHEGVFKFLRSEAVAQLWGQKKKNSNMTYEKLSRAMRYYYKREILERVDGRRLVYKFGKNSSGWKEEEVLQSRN
Summary of the method: as §1

ETV1 = ETV1 (Homo sapiens, UniProt P50549 1-477)
Summary of the method: as §1

Chain of CRX (O43186 whole entry): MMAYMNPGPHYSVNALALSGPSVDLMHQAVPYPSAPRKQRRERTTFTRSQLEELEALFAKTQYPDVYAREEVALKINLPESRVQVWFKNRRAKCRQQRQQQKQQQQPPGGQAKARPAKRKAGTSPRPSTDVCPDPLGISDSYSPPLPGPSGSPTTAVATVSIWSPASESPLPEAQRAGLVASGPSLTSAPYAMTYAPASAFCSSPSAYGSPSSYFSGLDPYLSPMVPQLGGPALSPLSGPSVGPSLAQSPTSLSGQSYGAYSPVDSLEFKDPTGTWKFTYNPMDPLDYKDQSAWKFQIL
Chain of ELF4 (Q99607 whole entry): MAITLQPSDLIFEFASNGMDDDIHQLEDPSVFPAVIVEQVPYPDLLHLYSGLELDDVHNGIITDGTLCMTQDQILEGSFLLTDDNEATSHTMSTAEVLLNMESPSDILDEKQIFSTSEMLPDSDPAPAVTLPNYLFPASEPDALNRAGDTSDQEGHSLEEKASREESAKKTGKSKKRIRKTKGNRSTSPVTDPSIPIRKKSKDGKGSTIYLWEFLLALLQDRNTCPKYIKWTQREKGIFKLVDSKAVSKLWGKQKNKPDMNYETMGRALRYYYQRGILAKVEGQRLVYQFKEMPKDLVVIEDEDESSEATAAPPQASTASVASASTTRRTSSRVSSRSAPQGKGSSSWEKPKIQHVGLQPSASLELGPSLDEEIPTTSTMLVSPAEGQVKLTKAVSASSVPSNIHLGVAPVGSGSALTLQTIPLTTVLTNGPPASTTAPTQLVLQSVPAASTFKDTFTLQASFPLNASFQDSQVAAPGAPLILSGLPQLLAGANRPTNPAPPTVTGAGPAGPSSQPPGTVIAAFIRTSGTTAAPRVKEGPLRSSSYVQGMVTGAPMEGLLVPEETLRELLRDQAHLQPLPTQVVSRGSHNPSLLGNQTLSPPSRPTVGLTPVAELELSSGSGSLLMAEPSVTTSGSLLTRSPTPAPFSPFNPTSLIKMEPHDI
Chain of ETV5 (P41161 whole entry): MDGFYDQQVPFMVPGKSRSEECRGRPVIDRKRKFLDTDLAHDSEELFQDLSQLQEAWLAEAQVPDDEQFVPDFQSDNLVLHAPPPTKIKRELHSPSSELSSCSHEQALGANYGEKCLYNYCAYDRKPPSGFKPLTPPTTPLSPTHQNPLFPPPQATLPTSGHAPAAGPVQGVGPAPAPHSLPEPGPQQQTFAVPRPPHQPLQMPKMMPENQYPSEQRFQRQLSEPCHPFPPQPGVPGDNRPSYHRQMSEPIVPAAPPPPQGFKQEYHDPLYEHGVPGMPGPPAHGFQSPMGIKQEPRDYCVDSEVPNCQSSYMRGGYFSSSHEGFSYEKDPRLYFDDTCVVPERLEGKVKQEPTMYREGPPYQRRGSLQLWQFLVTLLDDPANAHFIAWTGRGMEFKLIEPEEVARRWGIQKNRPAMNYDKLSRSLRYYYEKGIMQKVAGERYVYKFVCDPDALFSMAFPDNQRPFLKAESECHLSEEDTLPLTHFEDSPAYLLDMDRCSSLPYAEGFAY
Chain of SPIB (Q01892 whole entry): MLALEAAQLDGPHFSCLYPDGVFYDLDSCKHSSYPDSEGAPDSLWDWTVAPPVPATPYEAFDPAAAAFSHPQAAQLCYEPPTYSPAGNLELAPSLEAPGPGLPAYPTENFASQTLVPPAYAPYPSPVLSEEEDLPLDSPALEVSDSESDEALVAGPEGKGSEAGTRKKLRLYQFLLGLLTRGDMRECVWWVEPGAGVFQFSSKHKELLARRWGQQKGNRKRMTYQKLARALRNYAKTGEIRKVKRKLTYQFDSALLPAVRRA
Chain of ELF1 (P32519 whole entry): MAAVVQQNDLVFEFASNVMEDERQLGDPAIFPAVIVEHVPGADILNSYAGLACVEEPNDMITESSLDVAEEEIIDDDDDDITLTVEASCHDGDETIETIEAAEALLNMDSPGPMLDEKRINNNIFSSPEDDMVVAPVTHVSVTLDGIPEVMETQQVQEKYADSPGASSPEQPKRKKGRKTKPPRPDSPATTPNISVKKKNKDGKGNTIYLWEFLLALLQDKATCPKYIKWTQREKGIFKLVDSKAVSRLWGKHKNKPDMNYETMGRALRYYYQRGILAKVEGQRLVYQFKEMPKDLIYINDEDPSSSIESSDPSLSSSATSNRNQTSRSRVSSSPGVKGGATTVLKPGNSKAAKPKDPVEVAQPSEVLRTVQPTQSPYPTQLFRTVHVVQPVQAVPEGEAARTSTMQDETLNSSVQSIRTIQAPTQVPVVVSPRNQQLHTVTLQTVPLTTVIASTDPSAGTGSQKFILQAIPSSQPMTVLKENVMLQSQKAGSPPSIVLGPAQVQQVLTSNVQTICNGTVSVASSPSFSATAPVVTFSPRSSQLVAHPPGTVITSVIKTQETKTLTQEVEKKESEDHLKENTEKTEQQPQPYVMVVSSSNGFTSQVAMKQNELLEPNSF
Chain of ETV1 (P50549 whole entry): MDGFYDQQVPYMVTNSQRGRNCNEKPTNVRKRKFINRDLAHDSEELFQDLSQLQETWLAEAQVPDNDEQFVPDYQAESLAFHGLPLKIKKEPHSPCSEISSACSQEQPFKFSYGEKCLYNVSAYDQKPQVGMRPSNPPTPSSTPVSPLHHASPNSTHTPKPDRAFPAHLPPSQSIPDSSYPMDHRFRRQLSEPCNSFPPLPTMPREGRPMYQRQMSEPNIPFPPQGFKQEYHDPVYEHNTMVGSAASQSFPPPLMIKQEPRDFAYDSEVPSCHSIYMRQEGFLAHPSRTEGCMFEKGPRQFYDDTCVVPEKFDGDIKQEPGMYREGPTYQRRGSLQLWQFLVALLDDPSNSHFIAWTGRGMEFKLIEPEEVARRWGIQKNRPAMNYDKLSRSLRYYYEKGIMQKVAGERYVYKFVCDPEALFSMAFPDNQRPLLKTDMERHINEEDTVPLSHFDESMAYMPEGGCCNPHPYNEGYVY

Row | Sequence | binding signal (FLI1) | binding signal (ELK1) | binding signal (GABPA) | binding signal (ELF1) | binding signal (EHF) | binding signal (SPI1) | binding signal (SPIB) | binding signal (FEV) | binding signal (ETV5) | binding signal (SPIC) | binding signal (ELF4) | binding signal (ELK4) | binding signal (ETV2) | binding signal (CRX) | binding signal (ERG) | binding signal (ELK3) | binding signal (ELF3) | binding signal (ETV1)
1 | TGCCTA | 1.02 fold enrichment (6-mer frequency, TF over GST control) | 1.12 fold enrichment (6-mer frequency, TF over GST control) | 1.01 fold enrichment (6-mer frequency, TF over GST control) | 1.11 fold enrichment (6-mer frequency, TF over GST control) | 1.09 fold enrichment (6-mer frequency, TF over GST control) | 1.04 fold enrichment (6-mer frequency, TF over GST control) | 1.07 fold enrichment (6-mer frequency, TF over GST control) | 1.05 fold enrichment (6-mer frequency, TF over GST control) | 1 fold enrichment (6-mer frequency, TF over GST control) | 1.18 fold enrichment (6-mer frequency, TF over GST control) | 1.09 fold enrichment (6-mer frequency, TF over GST control) | 1.24 fold enrichment (6-mer frequency, TF over GST control) | 1.17 fold enrichment (6-mer frequency, TF over GST control) | 1.08 fold enrichment (6-mer frequency, TF over GST control) |  |  |  | 
2 | ATATGA | 1.11 fold enrichment (6-mer frequency, TF over GST control) | 1.07 fold enrichment (6-mer frequency, TF over GST control) | 1.1 fold enrichment (6-mer frequency, TF over GST control) | 1.06 fold enrichment (6-mer frequency, TF over GST control) | 1.07 fold enrichment (6-mer frequency, TF over GST control) | 1.1 fold enrichment (6-mer frequency, TF over GST control) | 1.1 fold enrichment (6-mer frequency, TF over GST control) | 1.03 fold enrichment (6-mer frequency, TF over GST control) | 1.11 fold enrichment (6-mer frequency, TF over GST control) | 1.16 fold enrichment (6-mer frequency, TF over GST control) | 1.1 fold enrichment (6-mer frequency, TF over GST control) | 1.19 fold enrichment (6-mer frequency, TF over GST control) |  | 1.02 fold enrichment (6-mer frequency, TF over GST control) | 1.14 fold enrichment (6-mer frequency, TF over GST control) | 1.18 fold enrichment (6-mer frequency, TF over GST control) | 1.1 fold enrichment (6-mer frequency, TF over GST control) | 1.05 fold enrichment (6-mer frequency, TF over GST control)
